Experimental data: ChEMBL document CHEMBL1961873, “Compounds: GSK PKIS; Assays: Nanosyn kinase panel” (2012)

Legend:
[1] = molecular target: T1, Mitogen-activated protein kinase 12 (Homo sapiens) (UniProt P53778); conditions: at 1 µM;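 note: values are averaged p38gamma kinase inhibition readings, compounds tested at 1 µM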
T1 sequence (whole entry): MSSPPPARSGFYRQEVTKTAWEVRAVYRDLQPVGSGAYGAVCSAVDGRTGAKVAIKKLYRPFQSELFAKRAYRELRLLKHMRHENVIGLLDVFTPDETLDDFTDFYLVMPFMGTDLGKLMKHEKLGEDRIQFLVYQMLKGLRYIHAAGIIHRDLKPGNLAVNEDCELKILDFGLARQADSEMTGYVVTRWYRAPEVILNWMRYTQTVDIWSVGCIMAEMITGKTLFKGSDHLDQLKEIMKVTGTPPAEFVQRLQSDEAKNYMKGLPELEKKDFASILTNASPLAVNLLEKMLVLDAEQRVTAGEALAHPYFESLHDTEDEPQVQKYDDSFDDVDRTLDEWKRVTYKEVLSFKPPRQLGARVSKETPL

[2] = molecular target: SRSF protein kinase 1 (Homo sapiens) (UniProt Q96SB4); conditions: at 0.1 µM
[3] = molecular target: SRSF protein kinase 1 (Homo sapiens) (UniProt Q96SB4); conditions: at 1 µM
[4] = molecular target: Phosphatidylinositol 4,5-bisphosphate 3-kinase catalytic subunit alpha isoform (Homo sapiens) (UniProt P42336); conditions: at 0.1 µM
[5] = molecular target: Phosphatidylinositol 4,5-bisphosphate 3-kinase catalytic subunit alpha isoform (Homo sapiens) (UniProt P42336); conditions: at 1 µM
[6] = molecular target: T2, Phosphatidylinositol 4,5-bisphosphate 3-kinase catalytic subunit delta isoform (Homo sapiens) (UniProt O00329); conditions: at 0.1 µM
T2 sequence (whole entry): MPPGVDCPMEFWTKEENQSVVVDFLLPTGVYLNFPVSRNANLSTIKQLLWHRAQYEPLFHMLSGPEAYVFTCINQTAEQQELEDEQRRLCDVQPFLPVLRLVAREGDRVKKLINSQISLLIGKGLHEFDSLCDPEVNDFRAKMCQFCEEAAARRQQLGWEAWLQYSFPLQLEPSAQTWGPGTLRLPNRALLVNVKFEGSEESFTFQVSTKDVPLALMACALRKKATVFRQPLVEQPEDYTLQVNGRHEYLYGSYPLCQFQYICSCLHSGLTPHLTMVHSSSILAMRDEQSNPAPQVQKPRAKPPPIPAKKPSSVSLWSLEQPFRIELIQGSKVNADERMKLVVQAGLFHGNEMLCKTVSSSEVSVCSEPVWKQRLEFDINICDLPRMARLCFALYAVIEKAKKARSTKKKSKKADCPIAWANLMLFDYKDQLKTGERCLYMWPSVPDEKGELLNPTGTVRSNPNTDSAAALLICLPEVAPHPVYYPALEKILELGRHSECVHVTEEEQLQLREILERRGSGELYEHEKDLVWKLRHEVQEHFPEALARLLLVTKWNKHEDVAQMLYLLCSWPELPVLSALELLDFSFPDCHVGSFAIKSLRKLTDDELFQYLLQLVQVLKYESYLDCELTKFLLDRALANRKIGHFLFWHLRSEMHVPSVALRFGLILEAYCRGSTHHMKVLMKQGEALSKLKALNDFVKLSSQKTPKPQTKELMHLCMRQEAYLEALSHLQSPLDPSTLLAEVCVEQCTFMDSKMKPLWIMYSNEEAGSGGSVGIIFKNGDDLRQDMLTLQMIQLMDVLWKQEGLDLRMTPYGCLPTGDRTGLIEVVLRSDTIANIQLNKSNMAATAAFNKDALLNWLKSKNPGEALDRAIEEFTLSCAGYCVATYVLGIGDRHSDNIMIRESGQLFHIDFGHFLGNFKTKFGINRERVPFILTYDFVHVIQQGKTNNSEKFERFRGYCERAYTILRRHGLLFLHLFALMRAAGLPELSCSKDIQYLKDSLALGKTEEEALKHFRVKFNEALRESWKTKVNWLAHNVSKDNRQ

[7] = molecular target: T2, Phosphatidylinositol 4,5-bisphosphate 3-kinase catalytic subunit delta isoform (Homo sapiens); conditions: at 1 µM
[8] = molecular target: Phosphatidylinositol 4-kinase beta (Homo sapiens) (UniProt Q9UBF8); conditions: at 0.1 µM
[9] = molecular target: Phosphatidylinositol 4-kinase beta (Homo sapiens) (UniProt Q9UBF8); conditions: at 1 µM
[10] = molecular target: Sphingosine kinase 1 (Homo sapiens) (UniProt Q9NYA1); conditions: at 0.1 µM
[11] = molecular target: Sphingosine kinase 1 (Homo sapiens) (UniProt Q9NYA1); conditions: at 1 µM
[12] = molecular target: T3, Sphingosine kinase 2 (Homo sapiens) (UniProt Q9NRA0); conditions: at 0.1 µM
T3 sequence (whole entry): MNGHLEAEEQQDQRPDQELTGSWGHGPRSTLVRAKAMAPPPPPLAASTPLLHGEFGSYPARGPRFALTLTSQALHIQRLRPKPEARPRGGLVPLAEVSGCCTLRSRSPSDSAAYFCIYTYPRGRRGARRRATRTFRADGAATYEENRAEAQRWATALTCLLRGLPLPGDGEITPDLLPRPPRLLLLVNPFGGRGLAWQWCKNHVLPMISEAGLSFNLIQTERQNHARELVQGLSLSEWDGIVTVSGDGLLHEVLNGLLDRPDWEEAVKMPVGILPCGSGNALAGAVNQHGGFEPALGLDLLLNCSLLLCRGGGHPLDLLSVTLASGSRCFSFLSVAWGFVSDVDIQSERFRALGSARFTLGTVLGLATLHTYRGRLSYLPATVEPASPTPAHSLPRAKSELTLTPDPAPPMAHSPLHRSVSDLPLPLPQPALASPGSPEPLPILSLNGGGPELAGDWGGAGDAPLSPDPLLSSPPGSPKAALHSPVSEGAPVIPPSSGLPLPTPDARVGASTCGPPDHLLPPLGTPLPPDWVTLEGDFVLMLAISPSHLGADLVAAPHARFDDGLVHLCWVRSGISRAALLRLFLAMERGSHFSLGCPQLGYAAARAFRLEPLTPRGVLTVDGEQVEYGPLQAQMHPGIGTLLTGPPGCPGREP

[13] = molecular target: T3, Sphingosine kinase 2 (Homo sapiens); conditions: at 1 µM
[14] = molecular target: Casein kinase II subunit alpha (Homo sapiens) (UniProt P68400); conditions: at 0.1 µM
[15] = molecular target: Casein kinase II subunit alpha (Homo sapiens) (UniProt P68400); conditions: at 1 µM
[16] = molecular target: T4, Inhibitor of nuclear factor kappa-B kinase subunit alpha (Homo sapiens) (UniProt O15111); conditions: at 0.1 µM
T4 sequence (whole entry): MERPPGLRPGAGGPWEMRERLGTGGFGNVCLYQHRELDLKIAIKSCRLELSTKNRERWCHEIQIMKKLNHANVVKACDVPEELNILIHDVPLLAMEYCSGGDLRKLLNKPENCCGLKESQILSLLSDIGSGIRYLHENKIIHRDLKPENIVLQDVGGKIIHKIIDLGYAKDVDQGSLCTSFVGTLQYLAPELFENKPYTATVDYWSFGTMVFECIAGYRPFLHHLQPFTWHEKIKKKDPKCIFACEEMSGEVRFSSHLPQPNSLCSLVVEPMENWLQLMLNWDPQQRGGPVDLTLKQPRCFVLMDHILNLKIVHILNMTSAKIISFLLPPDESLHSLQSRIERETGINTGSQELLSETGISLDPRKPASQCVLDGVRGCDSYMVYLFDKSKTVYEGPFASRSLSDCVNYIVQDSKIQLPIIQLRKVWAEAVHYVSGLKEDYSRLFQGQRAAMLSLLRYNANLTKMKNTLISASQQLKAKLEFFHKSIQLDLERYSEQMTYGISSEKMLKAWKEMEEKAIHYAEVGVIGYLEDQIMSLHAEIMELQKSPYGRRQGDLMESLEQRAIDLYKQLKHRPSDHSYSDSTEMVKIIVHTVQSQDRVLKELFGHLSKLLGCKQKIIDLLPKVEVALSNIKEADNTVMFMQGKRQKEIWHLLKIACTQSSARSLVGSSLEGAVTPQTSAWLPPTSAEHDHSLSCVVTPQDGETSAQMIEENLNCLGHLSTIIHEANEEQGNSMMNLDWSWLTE

[17] = molecular target: T4, Inhibitor of nuclear factor kappa-B kinase subunit alpha (Homo sapiens); conditions: at 1 µM
[18] = molecular target: T5, Inhibitor of nuclear factor kappa-B kinase subunit beta (Homo sapiens) (UniProt O14920); conditions: at 0.1 µM
T5 sequence (whole entry): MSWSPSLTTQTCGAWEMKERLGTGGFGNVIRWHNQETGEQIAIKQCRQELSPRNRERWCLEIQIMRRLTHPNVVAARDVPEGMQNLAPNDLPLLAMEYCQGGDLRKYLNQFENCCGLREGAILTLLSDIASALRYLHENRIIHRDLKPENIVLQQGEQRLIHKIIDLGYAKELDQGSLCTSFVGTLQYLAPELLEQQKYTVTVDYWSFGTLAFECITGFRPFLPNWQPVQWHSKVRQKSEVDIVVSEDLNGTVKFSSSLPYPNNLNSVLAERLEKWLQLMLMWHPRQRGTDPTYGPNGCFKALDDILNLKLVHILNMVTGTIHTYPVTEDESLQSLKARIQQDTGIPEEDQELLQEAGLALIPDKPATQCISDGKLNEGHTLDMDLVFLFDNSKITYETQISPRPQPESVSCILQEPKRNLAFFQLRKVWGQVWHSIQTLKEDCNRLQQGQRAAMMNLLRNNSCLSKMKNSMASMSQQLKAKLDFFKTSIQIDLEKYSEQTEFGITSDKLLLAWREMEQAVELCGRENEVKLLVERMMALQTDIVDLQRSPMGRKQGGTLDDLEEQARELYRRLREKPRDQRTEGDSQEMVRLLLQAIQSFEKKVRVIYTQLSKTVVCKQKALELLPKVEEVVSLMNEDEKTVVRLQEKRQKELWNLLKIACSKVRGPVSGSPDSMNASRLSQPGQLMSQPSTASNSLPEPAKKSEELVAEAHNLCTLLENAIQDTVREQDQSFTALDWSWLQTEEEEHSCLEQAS

[19] = molecular target: T5, Inhibitor of nuclear factor kappa-B kinase subunit beta (Homo sapiens); conditions: at 1 µM
[20] = molecular target: T6, Inhibitor of nuclear factor kappa-B kinase subunit epsilon (Homo sapiens) (UniProt Q14164); conditions: at 0.1 µM;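 note: mean inhibition of IKKε reported, from the GSK PKIS dataset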
T6 sequence (whole entry): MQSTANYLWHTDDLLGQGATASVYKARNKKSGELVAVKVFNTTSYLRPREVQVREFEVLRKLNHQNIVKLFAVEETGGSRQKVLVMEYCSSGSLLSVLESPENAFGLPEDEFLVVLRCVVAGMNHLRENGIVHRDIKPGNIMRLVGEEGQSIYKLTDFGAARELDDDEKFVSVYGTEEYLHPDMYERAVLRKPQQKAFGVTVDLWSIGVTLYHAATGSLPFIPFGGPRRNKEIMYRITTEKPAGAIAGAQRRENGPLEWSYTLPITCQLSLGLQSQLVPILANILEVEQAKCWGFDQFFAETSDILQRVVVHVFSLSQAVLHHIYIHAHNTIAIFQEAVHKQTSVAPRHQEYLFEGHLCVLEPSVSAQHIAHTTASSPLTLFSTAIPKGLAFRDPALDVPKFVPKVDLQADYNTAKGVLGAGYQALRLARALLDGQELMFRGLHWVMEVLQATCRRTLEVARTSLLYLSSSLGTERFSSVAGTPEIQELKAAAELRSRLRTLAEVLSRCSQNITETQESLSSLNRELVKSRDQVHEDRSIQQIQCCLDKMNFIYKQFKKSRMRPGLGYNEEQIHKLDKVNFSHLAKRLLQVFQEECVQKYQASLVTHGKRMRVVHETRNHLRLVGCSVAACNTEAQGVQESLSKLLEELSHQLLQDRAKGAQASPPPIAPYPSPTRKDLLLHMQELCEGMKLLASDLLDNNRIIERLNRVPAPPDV

SRSF protein kinase 1 (Homo sapiens), sequence (Q96SB4 whole entry, canonical isoform): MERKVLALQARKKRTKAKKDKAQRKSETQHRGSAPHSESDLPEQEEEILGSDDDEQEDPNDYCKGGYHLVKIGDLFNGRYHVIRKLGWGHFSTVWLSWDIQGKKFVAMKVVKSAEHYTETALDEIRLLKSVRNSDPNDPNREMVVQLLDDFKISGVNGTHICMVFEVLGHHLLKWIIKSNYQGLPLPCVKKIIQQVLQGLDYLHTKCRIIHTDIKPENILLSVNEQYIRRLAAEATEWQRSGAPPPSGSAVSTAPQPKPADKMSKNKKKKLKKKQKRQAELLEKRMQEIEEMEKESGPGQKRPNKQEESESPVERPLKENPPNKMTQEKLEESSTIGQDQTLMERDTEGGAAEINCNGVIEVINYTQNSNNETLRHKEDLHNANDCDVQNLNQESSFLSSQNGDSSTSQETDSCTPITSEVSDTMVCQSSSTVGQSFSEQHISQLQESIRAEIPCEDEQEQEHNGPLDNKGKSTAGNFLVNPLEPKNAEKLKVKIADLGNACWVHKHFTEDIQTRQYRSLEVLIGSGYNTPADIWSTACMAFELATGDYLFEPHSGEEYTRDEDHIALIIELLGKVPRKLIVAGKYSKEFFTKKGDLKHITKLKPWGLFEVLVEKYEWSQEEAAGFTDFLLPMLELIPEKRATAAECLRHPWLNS
Phosphatidylinositol 4-kinase beta (Homo sapiens), sequence (Q9UBF8 2-816 limits assumed): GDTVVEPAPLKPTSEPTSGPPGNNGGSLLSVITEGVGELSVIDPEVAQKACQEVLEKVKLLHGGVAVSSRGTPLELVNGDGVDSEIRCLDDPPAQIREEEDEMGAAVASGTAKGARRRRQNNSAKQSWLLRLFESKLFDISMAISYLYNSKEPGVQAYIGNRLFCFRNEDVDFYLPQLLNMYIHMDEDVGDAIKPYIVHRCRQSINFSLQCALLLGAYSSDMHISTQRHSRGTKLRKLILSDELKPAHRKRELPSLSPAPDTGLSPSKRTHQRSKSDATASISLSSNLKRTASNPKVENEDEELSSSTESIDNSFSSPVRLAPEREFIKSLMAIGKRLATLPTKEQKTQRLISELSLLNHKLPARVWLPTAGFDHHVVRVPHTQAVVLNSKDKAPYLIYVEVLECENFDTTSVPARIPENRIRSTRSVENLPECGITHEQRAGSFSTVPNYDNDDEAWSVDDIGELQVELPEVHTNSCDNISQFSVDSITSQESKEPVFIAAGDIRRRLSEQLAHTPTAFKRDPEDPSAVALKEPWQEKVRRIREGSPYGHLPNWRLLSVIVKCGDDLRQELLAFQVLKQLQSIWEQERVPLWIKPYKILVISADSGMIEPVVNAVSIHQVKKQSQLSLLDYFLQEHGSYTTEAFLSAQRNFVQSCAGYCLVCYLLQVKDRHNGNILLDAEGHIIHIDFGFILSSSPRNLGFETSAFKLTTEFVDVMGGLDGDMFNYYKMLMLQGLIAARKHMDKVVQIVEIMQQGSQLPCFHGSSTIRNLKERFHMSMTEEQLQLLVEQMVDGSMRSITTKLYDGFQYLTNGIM
Phosphatidylinositol 4,5-bisphosphate 3-kinase catalytic subunit alpha isoform (Homo sapiens), sequence (P42336 whole entry, canonical isoform): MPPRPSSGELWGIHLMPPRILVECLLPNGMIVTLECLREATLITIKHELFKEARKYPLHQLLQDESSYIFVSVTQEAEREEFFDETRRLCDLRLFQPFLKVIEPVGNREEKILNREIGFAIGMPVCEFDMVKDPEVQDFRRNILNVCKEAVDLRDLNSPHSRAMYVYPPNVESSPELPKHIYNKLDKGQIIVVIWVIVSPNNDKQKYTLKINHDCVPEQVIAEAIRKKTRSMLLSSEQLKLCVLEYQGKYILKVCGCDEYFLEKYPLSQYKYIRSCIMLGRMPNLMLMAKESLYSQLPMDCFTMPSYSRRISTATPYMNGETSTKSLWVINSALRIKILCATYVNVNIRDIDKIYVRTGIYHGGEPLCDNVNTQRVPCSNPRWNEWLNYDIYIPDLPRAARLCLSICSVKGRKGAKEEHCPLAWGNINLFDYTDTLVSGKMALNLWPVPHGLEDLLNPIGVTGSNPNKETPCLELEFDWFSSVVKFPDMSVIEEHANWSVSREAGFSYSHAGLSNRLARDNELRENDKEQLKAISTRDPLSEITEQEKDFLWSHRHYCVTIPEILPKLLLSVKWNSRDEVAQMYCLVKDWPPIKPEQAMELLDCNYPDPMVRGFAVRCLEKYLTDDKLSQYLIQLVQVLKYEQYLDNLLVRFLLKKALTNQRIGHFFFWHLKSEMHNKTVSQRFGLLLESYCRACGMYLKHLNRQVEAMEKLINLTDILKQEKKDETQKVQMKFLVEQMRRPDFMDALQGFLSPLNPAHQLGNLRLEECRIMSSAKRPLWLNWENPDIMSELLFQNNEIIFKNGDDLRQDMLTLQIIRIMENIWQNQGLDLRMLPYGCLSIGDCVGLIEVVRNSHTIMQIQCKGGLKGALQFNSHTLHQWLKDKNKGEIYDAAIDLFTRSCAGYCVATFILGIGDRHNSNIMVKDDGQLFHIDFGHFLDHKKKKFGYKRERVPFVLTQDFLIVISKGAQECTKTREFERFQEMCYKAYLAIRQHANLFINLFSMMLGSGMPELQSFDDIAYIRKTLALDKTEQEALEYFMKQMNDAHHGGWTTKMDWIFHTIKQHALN
Sphingosine kinase 1 (Homo sapiens), sequence (Q9NYA1 whole entry): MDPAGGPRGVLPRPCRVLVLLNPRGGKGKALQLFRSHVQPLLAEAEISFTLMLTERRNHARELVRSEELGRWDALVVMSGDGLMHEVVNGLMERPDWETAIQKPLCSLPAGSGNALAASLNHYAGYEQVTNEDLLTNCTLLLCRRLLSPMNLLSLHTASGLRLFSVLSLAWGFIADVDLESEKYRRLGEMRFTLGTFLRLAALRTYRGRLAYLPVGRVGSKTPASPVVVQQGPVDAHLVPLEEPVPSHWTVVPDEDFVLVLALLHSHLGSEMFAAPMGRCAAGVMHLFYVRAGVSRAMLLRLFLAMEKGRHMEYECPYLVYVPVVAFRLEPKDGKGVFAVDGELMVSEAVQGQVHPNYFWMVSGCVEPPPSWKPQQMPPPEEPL
Casein kinase II subunit alpha (Homo sapiens), sequence (P68400 whole entry, looked up): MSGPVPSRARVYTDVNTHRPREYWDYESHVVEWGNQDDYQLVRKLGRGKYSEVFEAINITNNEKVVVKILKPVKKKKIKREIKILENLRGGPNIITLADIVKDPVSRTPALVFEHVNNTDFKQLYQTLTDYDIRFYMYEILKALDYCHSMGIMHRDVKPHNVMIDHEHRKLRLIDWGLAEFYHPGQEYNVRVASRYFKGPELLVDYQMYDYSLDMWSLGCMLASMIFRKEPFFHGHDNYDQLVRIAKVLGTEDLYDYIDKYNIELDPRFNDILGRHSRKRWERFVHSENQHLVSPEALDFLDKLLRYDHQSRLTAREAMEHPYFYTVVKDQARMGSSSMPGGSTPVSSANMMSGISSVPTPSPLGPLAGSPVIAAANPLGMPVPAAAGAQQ

Row | SMILES | inhibition [1] [%] | inhibition [2] [%] | inhibition [3] [%] | inhibition [4] [%] | inhibition [5] [%] | inhibition [6] [%] | inhibition [7] [%] | inhibition [8] [%] | inhibition [9] [%] | inhibition [10] [%] | inhibition [11] [%] | inhibition [12] [%] | inhibition [13] [%] | inhibition [14] [%] | inhibition [15] [%] | inhibition [16] [%] | inhibition [17] [%] | inhibition [18] [%] | inhibition [19] [%] | inhibition [20] [%]
1 | C#Cc1cccc(Nc2ncnc3ccc(OCCCCNCCS(C)(=O)=O)cc23)c1 | 3.54 | -1.38 | -0.94 | 5 | 4.83 | 2.6 | 5.7 | -2.49 | -1.03 | 5.65 | -0.99 | -0.09 | 0.04 | 4.02 | 9.21 | 5.89 | 12.2 | 6.73 | 9.06 | 7.86
2 | COc1ccc(C2=C(N3CCc4ccccc43)C(=O)NC2=O)cc1 | 3.4 | -1.12 | 0.76 | 6.53 | 12.6 | 5.26 | 9.11 | 3.23 | -7.57 | 0.25 | -5.21 | 0.83 | 0.21 | 5.6 | 6.96 | 9.04 | 6.68 | 6.54 | 3.83 | 13.5
3 | Clc1ccc(CNc2nccc(-c3cnn4ncccc34)n2)cc1 | 1.18 | 0.9 | 1.1 | -1.31 | 0.56 | -0.61 | 1.79 | 2.18 | 1.28 | -0.17 | 0.04 | -0.11 | -0.22 | 2.95 | 17.9 | 1.91 | 7.65 | 1 | 0.32 | 0.31
